Screens (PubChem BioAssay)
G9a block = inhibitors of human histone lysine methyltransferase G9a; actives 8.8% (n = 350,000); G9a H3K9 monomethylation, AlphaScreen, 2 h; Q96KQ7; Potency, µM (titrated, usually from 102 µM), for inactives: at the top dose activity, negative = inhibition, most hits filed as inhibitors; note: % is set by controls: 0 for no effect and ±100 for the full control effect; nearly all actives have a fitted effect of over 75% in size
Target sequence (Q96KQ7 913-1193 limits assumed): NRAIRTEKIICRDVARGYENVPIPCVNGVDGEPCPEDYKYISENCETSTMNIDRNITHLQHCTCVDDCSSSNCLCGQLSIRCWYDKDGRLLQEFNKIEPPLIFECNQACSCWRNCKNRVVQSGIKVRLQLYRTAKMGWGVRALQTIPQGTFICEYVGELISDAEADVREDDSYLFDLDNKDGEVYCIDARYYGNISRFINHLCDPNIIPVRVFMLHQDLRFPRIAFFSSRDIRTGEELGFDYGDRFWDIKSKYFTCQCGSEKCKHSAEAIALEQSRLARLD
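AlphaScreen detection with an anti-monomethyl H3K9 antibody quantified product after a 2 h room-temperature reaction containing 500 nM biotinylated H3K9 peptide, 20 µM SAM and 20 nM enzyme, which had been preincubated 15 min with compound.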
Sfp inh = inhibitors of Bacillus subtilis Sfp phosphopantetheinyl transferase; Potency, µM, without a hit: largest response in the series, negative = inhibition, hits mostly inhibitors; Biochemical Sfp PPTase activity, qHTS; actives 3.5% (n = 310,000);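 note: the enzyme is Sfp with the accession as filed and its product quenches rhodamine fluorescence; 0% = enzyme reaction without inhibitor and -100% = no enzyme wells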
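Reaction rates are the 30-min fluorescence difference (ex 525, em 598 nm) in wells containing 15 nM Sfp, 5 uM rhodamine-CoA and 12.5 uM BHQ-2-YbbR at pH 7.6 with 10 mM MgCl2.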
L3MBTL1 inh = inhibitors of human L3MBTL1; Q9Y468; AlphaScreen L3MBTL1–H3K9me1 peptide binding; Potency, µM (top dose mostly 57.1 µM), for the others: at the highest dose activity, negative = inhibition, actives largely listed as inhibitors; actives 0.66% (n = 230,000); AID 485360; note: % is set by controls: 0 for no effect and ±100 for the full control effect; nearly all actives have a fitted effect of over 60% in size
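L3MBTL1 50 nM + b-AHA-H3(1-15)K9me1 75 nM, 30 min RT; compound added, 30 min RT; streptavidin donor/Ni-chelate acceptor beads 10 ug/mL each final, 30 min RT dark; AlphaScreen read.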
HP1b chromo inh = inhibitors of HP1-beta chromodomain binding to methylated histone tails. AlphaScreen HP1-beta / biotin-H3K9me3 peptide binding. Potency, µM (doses to about 114 µM), without a hit: at the highest dose activity change, negative = inhibition, most hits filed as inhibitors. P83916. actives 0.56% (n = 390,000); note: nearly all actives have a fitted effect of over 70% in size
Target sequence (P83916 whole entry, looked up): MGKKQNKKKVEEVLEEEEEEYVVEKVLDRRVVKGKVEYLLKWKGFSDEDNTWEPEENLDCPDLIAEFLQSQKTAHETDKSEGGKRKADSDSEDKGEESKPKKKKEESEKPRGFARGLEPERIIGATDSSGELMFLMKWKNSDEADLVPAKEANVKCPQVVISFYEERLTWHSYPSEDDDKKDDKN
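HP1-beta protein (50 nM final) preincubated 30 min at room temperature with biotinylated H3(1-18)K9me3 peptide (50 nM) in PBS pH 7.4, 0.01% Tween-20, then compound added for 30 min. AlphaScreen streptavidin donor/nickel chelate acceptor beads (10 ug/mL final), 30 min dark, luminescence read.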
BAZ2B inh = inhibitors of human BAZ2B bromodomain; Q9UIF8; AlphaScreen BAZ2B-H3K14Ac peptide displacement; Potency, µM (doses to about 114 µM), without a hit: at the highest dose activity change, negative = inhibition, most hits filed as inhibitors; actives 4.4% (n = 360,000); AID 504333; note: % is set by controls: 0 for no effect and ±100 for the full control effect; nearly all actives have a fitted effect of over 60% in size
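BAZ2B (50 nM) with biotin-H3(5-23)K14Ac peptide (50 nM) in PBS pH 7.4, 0.01% Tween-20, preformed 30 min, then compound 30 min at room temperature; top concentration 110uM. AlphaScreen streptavidin donor/nickel chelate acceptor beads (10 ug/mL final), 20 min dark, signal read.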
JMJD2A Tudor inh = blocks the human JMJD2A Tudor domain. AID 504339. actives 4.4% (n = 390,000). O75164. AlphaScreen JMJD2A-Tudor / H3K4me3 peptide binding. Potency, µM (highest dose often 114 µM), inactives show top-dose activity change, negative = inhibition, most hits filed as inhibitors; note: % is set by controls: 0 for no effect and ±100 for the full control effect; nearly all actives have a fitted effect of over 50% in size
Starred values were filed as active, the others as inactive; ? = inconclusive; · = no result shown; [ ] = dose if it differs, or a comment. Compounds with a hit are over-represented: about 12% of the library has one in this group of screens. Calls come from the whole dose curve; as a rule, active = well fitted curve in the direction sought with a large enough effect; inconclusive = small, poorly fitted or top-dose-only effect, or another doubt; inactive = no such curve, though single readings can be large; an effect the other way counts as inactive or inconclusive. Potency is the fitted concentration of half-maximal effect.

SMILES	G9a block	Sfp inh	L3MBTL1 inh	HP1b chromo inh	BAZ2B inh	JMJD2A Tudor inh
Cc1ccccc1Cn1ccc(NC(=O)c2cc3ncc(Br)cn3n2)n1	-37%	8%	-30%	33%	50µM*	-11%
CCCCNc1c2c3c(cccc3n(C)c1=O)C(=O)c1ccccc1-2	88%[59 µM]	-12%	94%	66%	26%	40%
Cc1ccc(-c2nn3c(-c4cccc(Cl)c4)nnc3s2)cc1	25%[59 µM]	14%	·	·	2%	·
O=C1c2cccc3c([N+](=O)[O-])ccc(c23)C(=O)N1Cc1cccnc1	?	?	?	?	40µM*	-21%[57.1 µM]
Cc1cc(C)n2c(Nc3ccccc3)c(-c3ccccc3)nc2n1	-4%[59 µM]	·	·	28%	-24%	-14%
CSc1ncccc1-c1nc2ccccc2[nH]1	10µM*	4%	·	1%	11%	-9%[57.1 µM]
Cc1ccsc1CN1CCN(c2ccccn2)CC1	?	-11%	-6%	-53%	50µM*	1.8µM*
Oc1cc2c(cc1O)[C@@H]1c3ccc(O)c(O)c3OC[C@]1(O)C2	·	32µM*	·	·	·	·
COc1ccc(CCNC(=O)c2c(C)nn(-c3ccc(F)cc3)c2-n2cccc2)c(OC)c1OC	-27%[59 µM]	·	·	14%	-25%	-10%
COc1cccc(Cn2c(=O)c(-c3ccc(F)cc3)nc3cnc(N(C)C)nc32)c1	5%[0.501 µM]	11%	·	·	·	·
Cc1noc(C)c1C(=O)OCC(=O)NCCc1ccc(S(N)(=O)=O)cc1	·	·	1%	24%	·	-1%
CC(C)C(=O)Nc1nc2ccc(S(C)(=O)=O)cc2s1	·	2%	8%	29%	-10%	-2%
Cc1ccc2nc(-c3ccc(O)cc3)c(Nc3ccc4c(c3)OCCO4)n2c1	8.9µM*	13%	-7%	42%	-13%	-12%
CC(C)OC(=O)c1cc(-c2ccc(C=O)o2)ccc1Cl	?	-11%	-2%	14%	-33%	5%
c1ccc2sc(SN3CCOCC3)nc2c1	?	-23%	6%	?	3%	40µM*
COc1ccc(-c2csc(NC(=O)CSCC(=O)Nc3cc(C)on3)n2)cc1OC	40µM*	·	-9%	-9%	-6%	-22%
Cc1ccc(-n2c(SCC(N)=O)nc3c(oc4ccccc43)c2=O)cc1C	14%[59 µM]	·	·	44%	-19%	-1%
O=C(Nc1ccc2ncccc2c1)c1ccccc1Cl	10µM*	12%	7%	20%	-20%	-4%
COc1cc(NC(=O)c2ccccc2-c2ccccc2)cc(OC)c1OC	·	4%	7%	·	0%	·
COc1ccccc1CN1CCc2c([nH]c3ccccc23)C1	7.1µM*	-9%	-3%	?	50µM*	20µM*
COc1ccc(/C=C2\CCc3c2nc2ccccc2c3C(=O)O)cc1OC	?	-13%	?	46%	-2%	-5%
CCSc1ccccc1C(=O)Nc1cc(OC)c(OC)c(OC)c1	3.5µM*	16µM*	3%	10%	-13%	-33%
COc1ccc(N2CCN(C(=O)COC(=O)CNC(=O)c3ccc(C)cc3)CC2)cc1	40µM*	·	-3%	6%	0%	-16%
COc1ccc(N2C(=O)CSC23C(=O)N(Cc2ccc(C)cc2)c2ccccc23)cc1Cl (configuration not stated)	1%[59 µM]	·	·	67%	13%	-19%
Cc1cc(C)nc(NS(=O)(=O)c2ccc(NC(=S)NC(=O)c3ccco3)cc2)n1	50µM*	?	6%	2%	1%	-13%
SMILES	G9a block	Sfp inh	L3MBTL1 inh	HP1b chromo inh	BAZ2B inh	JMJD2A Tudor inh
CCCN1C(=O)S/C(=C\c2ccc(N3CCOCC3)o2)C1=O	4µM*	3.2µM*	·	?	-38%	?
c1ccc2c(c1)ccc1ccccc12	·	·	5%	97%	·	50%
COc1ccc(CN2C(=O)C(NC(=O)c3ccc(C)cc3)(C(F)(F)F)N=C2c2ccccc2)cc1 (configuration not stated)	5%[59 µM]	·	·	8%	-29%	-29%
Oc1cc(-n2cccn2)c(O)cc1-n1cccn1	0.71µM*	5µM*	-7%	2.8µM*	32µM*	0.79µM*
Cn1c(N=NC(=O)c2ccccc2)c(O)c2ccccc21	?	4%	-22%	32µM*	22µM*	32µM*
Cc1ccc(NS(=O)(=O)c2cccc3nsnc23)cc1C	-37%	11%	·	-3%	?	-23%
CCOC(=O)Cc1csc(NC(=O)/C=C/c2ccc(Br)o2)n1	50µM*	?	·	21%	-33%	-11%
O=C(C[n+]1ccccc1)N/N=C/c1ccc(Cl)cc1	-1%[12.7 µM]	·	-23%	25%	50µM*	?
CCc1ccccc1N(C)C(=O)c1cnc(N2CCOCC2)c2ccccc12	9%[59 µM]	·	·	12%[57 µM]	-3%	-11%
O=C(Nc1nc2c(F)cc(F)cc2s1)C1CCN(C(=O)c2ccc(F)cc2)CC1	45µM*	·	8%	2%	8%	-15%
O=C(O)c1ccc(N2C(=O)/C(=C/C=C/c3ccccc3)SC2=S)cc1	45µM*	6%	-2%	-14%	?	?
CN(C)NC1CCS(=O)(=O)C1 (configuration not stated)	10µM*	-19%	6%	52%	?	?
COCc1cc(C)nc2sc(C(=O)Nc3cc(C)ccc3F)c(N)c12	13%[59 µM]	·	·	70%	0%	11%
CCN(CC)N=Nc1ccc(S(=O)(=O)N2CCSC2C(=O)O)cc1 (configuration not stated)	10%	22%	-1%	10%	-10%	-10%
COc1cccc(-c2ncc3ccccn23)c1	7.1µM*	-8%	27%	16µM*	35µM*	3.5µM*
